Several values for one entry are separate records, joined by “and”; a condition that tells them apart may be missing. Equal entries are not always repeated. Among all 5,500 compounds or so, about 2,000 (36%) were called active. Not shown: some 18% with an inconclusive outcome. Cut-off read from the data, not from the text of the source: active = normalized growth mostly below about 0.91 (no sharp cut-off); inconclusive = no clear call, values can overlap the other calls; inactive = mostly above about 0.92. The list shows a part of the results.
Assay: chemical genetic growth profiling, strain panel (AID 1159580);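 note: tested at 20 µM; growth read once vehicle control cultures reached saturation at 30 °C; 1 = growth at the plate median or of vehicle wells; lower values mean less growth of the strain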
Details: S. cerevisiae deletion strains, growth OD

Measured: normalized growth

c1ccc2c(c1)sc1ccccc12
active: locus YAL013W, strain DEP1, active compounds read low 0.807 | locus YAL026C, strain drs2, active compounds read low 0.832 | locus YAL030W, strain snc1, active compounds read low 0.851 | locus YBL061C, strain skt5, active compounds read low 0.811 | locus YBR009C, strain hhf1, active compounds read low 0.734 | locus YBR023C, strain chs3, active compounds read low 0.867 | locus YBR231C, strain swc5, active compounds read low 0.86 | locus YCL011C, strain gbp2, active compounds read low 0.815 | locus YCL016C, strain dcc1, active compounds read low 0.877 | locus YCL069W, strain vba3, active compounds read low 0.778 | locus YCR088W, strain abp1, active compounds read low 0.905 | locus YDL005C, strain med2, active compounds read low 0.906 | locus YDR001C, strain nth1, active compounds read low 0.894 | locus YDR137W, strain rgp1, active compounds read low 0.427 | locus YDR297W, strain sur2, active compounds read low 0.842 | locus YDR318W, strain mcm21, active compounds read low 0.912 | locus YDR334W, strain swr1, active compounds read low 0.871 | locus YDR335W, strain msn5, active compounds read low 0.781 | locus YDR392W, strain spt3, active compounds read low 0.588 | locus YEL003W, strain gim4, active compounds read low 0.572 | locus YEL061C, strain CIN8 (second series), active compounds read low 0.8 | locus YER015W, strain faa2, active compounds read low 0.765 | locus YER111C, strain swi4, active compounds read low 0.823 | locus YER155C, strain BEM2 (second series), active compounds read low 0.223 | locus YGL173C, strain kem1, active compounds read low 0.827 | locus YGL227W, strain vid30, active compounds read low 0.809 | locus YGL240W, strain doc1, active compounds read low 0.778 | locus YGL253W, strain hxk2, active compounds read low 0.854 | locus YHR013C, strain ard1, active compounds read low 1.25 [resistant] | locus YHR142W, strain chs7, active compounds read low 0.597 | locus YJL092W, strain hpr5, active compounds read low 0.841 | locus YJL095W, strain BCK1 (second series), active compounds read low 0.834 | locus YJL129C, strain trk1, active compounds read low 0.802 | locus YJL164C, strain tpk1, active compounds read low 0.802 | locus YJL166W, strain qcr8, active compounds read low 0.652 | locus YJL187C, strain SWE1, active compounds read low 0.882
inactive: locus YAL021C, strain ccr4, active compounds read low 1.02 | locus YBR021W, strain FUR4, active compounds read low 1.03 | locus YBR171W, strain sec66, active compounds read low 0.912 | locus YBR229C, strain ROT2, active compounds read low 1 | locus YBR279W, strain paf1, active compounds read low 0.952 | locus YCL029C, strain bik1, active compounds read low 0.973 | locus YDL035C, strain GPR1, active compounds read low 0.99 | locus YDL040C, strain nat1, active compounds read low 0.942 | locus YDL074C, strain BRE1, active compounds read low 0.97 | locus YDL101C, strain DUN1, active compounds read low 0.96 | locus YDL134C, strain PPH21, active compounds read low 0.938 | locus YDL185W, strain tfp1, active compounds read low 0.986 | locus YDL192W, strain arf1, active compounds read low 0.959 | locus YDR069C, strain doa4, active compounds read low 1.02 | locus YDR101C, strain arx1, active compounds read low 0.955 | locus YDR159W, strain sac3, active compounds read low 0.869 | locus YDR162C, strain NBP2, active compounds read low 0.883 | locus YDR195W, strain ref2 1.09 | locus YDR388W, active compounds read low 0.971 | locus YDR502C, strain sam2, active compounds read low 0.928 | locus YEL037C, strain rad23, active compounds read low 0.933 | locus YEL061C, strain CIN8, active compounds read low 0.991 | locus YER016W, strain bim1, active compounds read low 0.957 | locus YER110C, active compounds read low 0.97 | locus YER155C, strain BEM2, active compounds read low 0.946 | locus YER167W, strain BCK2, active compounds read low 0.96 | locus YFR010W, strain ubp6, active compounds read low 0.976 | locus YGL078C, strain dbp3, active compounds read low 0.973 | locus YGL086W, strain mad1, active compounds read low 0.941 | locus YGL167C, strain pmr1, active compounds read low 0.937 | locus YGL248W, strain PDE1, active compounds read low 0.898 | locus YGR135W, strain pre9, active compounds read low 0.929 | locus YGR229C, strain SMI1, active compounds read low 0.917 | locus YGR252W, strain gcn5, active compounds read low 1.02 | locus YHR027C, strain rpn1, active compounds read low 0.922 | locus YHR030C, strain SLT2, active compounds read low 0.978 and 0.997 | locus YHR079C, strain IRE1 (second series), active compounds read low 0.957 | locus YHR079C, strain IRE1, active compounds read low 0.996 | locus YHR094C, strain hxt1, active compounds read low 0.972 | locus YHR129C, strain ARP1, active compounds read low 0.981 | locus YHR200W, strain rpn10, active compounds read low 0.97 | locus YIL066C, strain RNR3, active compounds read low 0.994 | locus YIL073C, strain SPO22, active compounds read low 0.951 | locus YIL125W, strain kgd1, active compounds read low 0.962 | locus YIR030C, strain dcg1, active compounds read low 0.957 | locus YJL095W, strain BCK1, active compounds read low 0.834 and 1.01 | locus YJL115W, strain asf1, active compounds read low 0.921 | locus YJL134W, strain LCB3, active compounds read low 0.995 | locus YJL154C, strain vps35, active compounds read low 0.924 | locus YJL168C, strain set2, active compounds read low 0.97 | locus YJL187C, strain SWE1 (second series), active compounds read low 0.957

Source: PubChem BioAssay AID1159580 (chemical genetic matrix, 2015)
